Reference: PubChem BioAssay AID2688 (National Center for Advancing Translational Sciences (NCATS), 2010)
Some of the results follow. Inconclusive results are not listed. Active and inactive are the calls of the source.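 Rule for the calls: active = compounds whose IC50 for blocking JMJD2E demethylation is below 100 µM; inconclusive = dose dependent effect but IC50 above 100 µM; inactive = the rest.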

target: Lysine-specific demethylase 4E (Homo sapiens) (UniProt B2RXH2); experiment: MALDI-TOF-MS Assay for Inhibitors of Human Jumonji Domain Containing 2E (JMJD2E); conditions: recombinant JMJD2E demethylation
Sequence (B2RXH2 1-337 limits assumed): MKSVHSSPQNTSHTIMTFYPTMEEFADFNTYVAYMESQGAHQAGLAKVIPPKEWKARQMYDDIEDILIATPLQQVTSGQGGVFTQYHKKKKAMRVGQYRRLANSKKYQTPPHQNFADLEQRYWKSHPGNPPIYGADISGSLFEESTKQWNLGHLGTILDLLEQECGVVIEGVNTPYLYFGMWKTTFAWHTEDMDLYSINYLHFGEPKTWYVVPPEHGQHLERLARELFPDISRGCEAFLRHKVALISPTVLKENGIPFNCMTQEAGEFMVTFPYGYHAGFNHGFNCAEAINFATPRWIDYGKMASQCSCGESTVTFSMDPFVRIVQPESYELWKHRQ
Text: The fine interplay among methylation states of several lysine residues on the tails of histone proteins is a major determinant of the transcriptional state of the associated DNA coding regions and is commonly referred to as the histone code. Histone lysine demethylases catalyze the removal of methyl groups from methylated lysine sidechains on histones H3 and H4, thus antagonizing the reactions catalyzed by histone lysine methyltransferases. […] In search for novel inhibitors of JMJD2E demethylase, a member of the largest set of histone demethylases belonging to the Fe(II) and 2-oxoglutarate oxygenase (2OG) superfamily, we performed a quantitative high-throughput screen (Inglese 2006). See AID 2147 for details on the primary screen. […]
For the MS assays, JMJD2E (2 uM), FAS (10 uM) and SA (100 uM) in HEPES buffer, 50 mM, pH 7.5, were incubated with inhibitor (stock solutions in DMSO, final in-assay concentration varied, but final DMSO concentration was 5% of assay mix) for 15 min at room temperature. […] The relative intensities of different methylation states observed in the mass spectra were then used to calculate percentage demethylation, and IC50s were calculated from the variation in percentage demethylation at different inhibitor concentrations.

Row | Compound | Potency
1 | Oc1ccc(/C=C/c2c(F)cccc2F)c2cccnc12 | 89.6 µM (active)
2 | Nc1ccc(Nc2cc(O)c3ncccc3c2)cc1 | 20.2 µM (active)
